The source of these data is PubChem BioAssay AID1851 (National Center for Advancing Translational Sciences (NCATS), 2009).

In general, AC50 refers to the concentration giving half of the maximal activity seen.

The campaign covered roughly 16,000 compounds. About 4,000 (25%) were called active. Inconclusive results (about 26%) are left out. These entries were drawn from the full list. Values without a mark were called inactive. Calls follow the shape of the dose curve; as a rule, active = well fitted curve in the direction sought with a large enough effect; inconclusive = small, poorly fitted or top-dose-only effect, or effect the other way; inactive = no such curve, though single readings can be large or run the other way.
% is scaled to controls: 0 for no effect and ±100 for the full control effect.

This experiment deals with Cytochrome P450 2C9 (Homo sapiens) (UniProt P11712). In words: Cytochrome panel assay with activity outcomes. As to conditions: recombinant CYP, pro-luciferin dealkylation, luminescence, p450-cyp2c9; series mostly up to 57.1 µM; activity, negative = inhibition: at the top concentration.
Sequence of Cytochrome P450 2C9 (Homo sapiens) (P11712 whole entry, looked up): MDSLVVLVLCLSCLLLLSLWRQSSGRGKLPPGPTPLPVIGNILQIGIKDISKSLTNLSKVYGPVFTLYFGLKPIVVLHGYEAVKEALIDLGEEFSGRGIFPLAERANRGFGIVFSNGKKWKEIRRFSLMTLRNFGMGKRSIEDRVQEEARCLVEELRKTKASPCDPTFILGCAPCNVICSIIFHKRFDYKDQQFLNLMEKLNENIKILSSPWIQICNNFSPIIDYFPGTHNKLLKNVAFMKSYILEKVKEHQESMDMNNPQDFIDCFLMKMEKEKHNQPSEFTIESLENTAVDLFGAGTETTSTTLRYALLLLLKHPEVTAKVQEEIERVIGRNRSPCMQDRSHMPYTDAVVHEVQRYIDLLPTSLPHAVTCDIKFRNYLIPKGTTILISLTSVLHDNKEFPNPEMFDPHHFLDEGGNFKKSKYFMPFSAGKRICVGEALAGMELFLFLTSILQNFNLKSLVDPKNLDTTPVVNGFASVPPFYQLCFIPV
With `Cc1ccccc1C(=O)N1CCN(c2ccc([N+](=O)[O-])c(N3CCOCC3)c2)CC1`, the AC50 was 5.01 µM (active).
On to `Cc1ccccc1-c1cc(NCCN2CCOCC2)ncn1`, for which the activity, negative = inhibition was 18.6% [at 2.29 µM].
Same read-out and setting: the result for `NC(=O)/C(=N\OC(=O)c1ccco1)c1nc(-c2ccc(Br)cc2)cs1` reads 58.2%; that for `COCCNc1ncnc2ccc(-c3ccccc3CN(C)C)cc12`, 25.7% [at 2.29 µM].
The same measure, in the same setting: the same measure for `C[C@H](N=C(NC#N)Nc1ccncc1)C(C)(C)C`: -23.6%; for `Cn1c(=O)c2[nH]c(-c3ccc(S(=O)(=O)O)cc3)nc2n(C)c1=O`: -12.8%.
Consider `COc1ccc(CNC(=O)C2CC(c3ccc(OC)cc3)=NO2)cc1` (stereo not drawn), for which the “activity, negative = inhibition” value is 16.9%.
Same read-out and setting: the result for `Cn1cccc1C(=O)N1CCC2(CC1)CN(Cc1ccc(C#N)cc1)C2` reads 17.7%.
For the compound `Cc1ccc(NC(=O)/C(=C/c2cccc([N+](=O)[O-])c2)NC(=O)C2CCCCC2)c(C)c1`, the “activity, negative = inhibition” value was -13.7%.
Still for that read-out and setting: the same measure for `CN(C)Cc1ccccc1-c1nccc(NC2CC2)n1`: 5.88% [at 2.29 µM]; for `CCOC(=O)N/N=C1/C[C@@H](O)[C@@H](O)[C@@H]2[C@@H]3C(=O)N(C(C)(C)C)C(=O)[C@H]3CC[C@H]12`: -0.388% [at 11.4 µM].
Regarding `CC(C)(C)NC(=O)C(c1ccccn1)N(C(=O)C1CSC(=O)C1)c1ccc(F)cc1` (stereo not drawn), the “activity, negative = inhibition” value is -13.1%.
For the compound `COc1cc(OC)c(C(=O)CCCCN2CCC3(CC2)NC(=O)NC3=O)cc1NS(=O)(=O)c1ccc(C(F)(F)F)cc1`, the “activity, negative = inhibition” value is 22.9%.
As to `CN1CCN2c3ncccc3Cc3ccccc3C2C1` (stereo not drawn), the AC50 is 0.0501 µM (active).
For `CCc1nnc2sc(-c3ccc(NC(=O)c4ccco4)cc3)nn12`, the “activity, negative = inhibition” value is -20.6%.
For `Cc1ccccc1OCC(=O)NC(=S)Nc1ccc(Br)c(C)n1`, the “activity, negative = inhibition” value is -24.6%.
For the compound `O=C(O)CC(O)C(=O)O` (stereo not drawn), the “activity, negative = inhibition” value was -7.21%.
Still for that read-out and setting: the result for `CN(C)CCSCCO` reads 13.5% [at 11.4 µM].
For the compound `CC1CCN(CC[C@H]2CCCN2S(=O)(=O)c2cccc(O)c2)CC1`, the “activity, negative = inhibition” value is -3.33%.
Same read-out and setting: the result for `CN(C)C(=O)c1ccc(-c2ccc3ncnc(NCc4ccccc4)c3c2)cc1` reads 13.4% [at 2.29 µM]; that for `CC1(C)OC(=O)N(Cc2ccco2)C1(C)O` (stereo not drawn), -21.2%.
With `Cc1ccc(-n2c(-c3cc(C)n(C)n3)n[nH]c2=S)cc1`, the “activity, negative = inhibition” value is 5.76%.
The same measure, in the same setting: the same measure for `CS(=O)(=O)Nc1cccc(-c2nccc(Nc3ccc(F)cc3)n2)c1`: 18.7% [at 2.29 µM].
Regarding `CCCCCCCCCCCCC/C=C\[C@@H](O)[C@H](CO)NC(C)=O`, the half-maximal activity concentration (AC50) is 3.16 µM (active).
For `COc1ccccc1NC(=O)C1=C(C)Nc2nnnn2C1c1cccc(Br)c1` (stereo not drawn), the half-maximal activity concentration (AC50) is 14.1 µM (active).
Take `CCCCCN=c1ccn(Cc2ccccc2)c2ccccc12`: the AC50 was 0.316 µM (active).
For `O=C(Cc1ccccc1)N/N=C\c1ccc(Br)o1`, the concentration at half-maximal activity (AC50) is 12.6 µM (active).
`O=C1C(SCCO)=C(SCCO)C(=O)c2ccccc21`: the AC50 was 5.01 µM (active).
As for `COc1ccccc1NC(=O)CN1CCN(C2c3ccccc3-c3ccccc32)CC1`, the AC50 is 0.794 µM (active).
With `CN(C)C(=O)/N=N\C(=O)N(C)C`, the “activity, negative = inhibition” value is -6.5%.
With `O=C(c1ccccc1)c1nc2ccccc2n(CCCn2c(=O)c(C(=O)c3ccccc3)nc3ccccc32)c1=O`, the AC50 was 0.2 µM (active).
On the same count and under the same terms, the result for `O=C1CC(c2ccc(F)cc2)Cc2nc(NCC3CCCO3)ncc21` (stereo not drawn) reads 12.6 µM (active).
`O=S(=O)(NCc1cn2ccsc2n1)c1ccc(Oc2ccccc2)cc1`: the AC50 was 7.08 µM (active).
`CSc1nc2c(c(C(F)(F)F)n1)CC(C)CC2` (stereo not drawn): the “activity, negative = inhibition” value is 14.4%.
Take `O=C(c1ccco1)N1CCC2(CC1)CN(Cc1cc(C(F)(F)F)cc(C(F)(F)F)c1)C2`: the “activity, negative = inhibition” value is -15.8%.
Regarding `CCOC(=O)Cc1cc(=O)n2[nH]c(C)c(C#N)c2n1`, the “activity, negative = inhibition” value is -6.59%.
For `CCSc1nc2c(c(=O)[nH]1)C(c1ccccn1)C1=C(CC(C)(C)CC1=O)N2` (stereo not drawn), the “activity, negative = inhibition” value is -6.53%.
For the compound `CN(C)CCCNc1c(C(=O)O)cnc2c1cnn2C`, the AC50 result was “inactive”.
With `COc1ccc(COC(=O)N/N=C(\C)CC(=O)Nc2c(C)cc(C)cc2C)cc1`, the AC50 is 14.1 µM (active).
Take `C[C@@H](C(=O)Cc1ccc2ccccc2c1)[C@@H]1C[C@@]1(C)[C@@H](NP(=O)(c1ccccc1)c1ccccc1)c1ccccc1`: the AC50 is 3.16 µM (active).
Still for that read-out and setting: the same measure for `CCCCN1C(=O)C(NC(=O)C2CC2)(C(F)(F)F)C2=C1CC(C)(C)CC2=O` (stereo not drawn): 6.31 µM (active).
Regarding `COc1ccccc1CN1CCC2(CC1)CCN(C(=O)c1cccn1C)CC2`, the “activity, negative = inhibition” value is 8.97%.
On the same count and under the same terms, the result for `O=C(O)C[C@H](Cc1ccccc1Cl)C(=O)O` reads 2.18% [at 11.4 µM].
As for `CCOc1ncccc1C(=O)OCC(=O)Nc1cc(C)ccc1C`, the AC50 was 8.91 µM (active).
Consider `CCSc1nc2ccccc2n1C(=O)/C=C\c1ccc(OC)c(OC)c1`, for which the AC50 was 1.58 µM (active).
Take `COC(=O)c1cc(NC(=O)N2c3ccccc3Sc3ccccc32)cc(C(=O)OC)c1`: the AC50 is 3.55 µM (active).
As to `CC(NC(=O)c1ccc(Cn2cc([N+](=O)[O-])cn2)o1)c1ccccc1` (stereo not drawn), the AC50 is 6.31 µM (active).
Regarding `CCNc1ncc2nc(-c3ccc(F)cc3)c(=O)n(CCOC)c2n1`, the “activity, negative = inhibition” value is -4.26%.
